CHO-K1 Ca ag: M1 agonist counterscreen hit in parental CHO-K1 cells | Fluo-8 calcium fluorescence; scaled to maximal ATP response, vehicle zero | activation, % at 3 µM | hit rate 0.48% among 360,000; in the data active = activation above about 15%;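 note: untransfected CHO-K1 host cells lacking M1 receptor as counterscreen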
CHO-K1 Ca antag: M1 antagonist counterscreen hit in parental CHO-K1 cells; hit rate 0.6% among 360,000; ATP-induced calcium, Fluo-8 fluorescence; AID 602250; inhibition, % at 3 µM;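 active = inhibition above a per-plate cutoff, the plate's mean sample inhibition plus 3 SD, cut at about 24% in these data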;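 note: 0% = DMSO plus EC80 ATP and 100% = DMSO alone without ATP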
M1 PAM parental: M1 PAM counterscreen hit in parental CHO-K1 cells | hit rate 0.02% among 360,000 | ATP EC20, Fluo-8 calcium fluorescence; 0% at ATP EC20, 100% at ATP max | activation, % at 3 µM;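 active = activation above the run cutoff, the mean activation of all test compounds plus 3 SD, cut at about 40% in these data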;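 note: peak over basal fluorescence ratio in a 140 s read after ATP addition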
CHRM1 agonist: activates human CHRM1 receptor | P11229 | CHO-K1 hM1, Fluo-8 calcium fluorescence, agonist mode; 0% DMSO, 100% acetylcholine EC100 | activation, % at 3 µM | hit rate 0.33% among 360,000;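 active = activation above the run's mean compound activation plus 3 SD, cut at about 16% in these data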;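 note: peak over basal fluorescence ratio within a 140 s kinetic read after compound addition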
Target sequence (P11229 whole entry, looked up): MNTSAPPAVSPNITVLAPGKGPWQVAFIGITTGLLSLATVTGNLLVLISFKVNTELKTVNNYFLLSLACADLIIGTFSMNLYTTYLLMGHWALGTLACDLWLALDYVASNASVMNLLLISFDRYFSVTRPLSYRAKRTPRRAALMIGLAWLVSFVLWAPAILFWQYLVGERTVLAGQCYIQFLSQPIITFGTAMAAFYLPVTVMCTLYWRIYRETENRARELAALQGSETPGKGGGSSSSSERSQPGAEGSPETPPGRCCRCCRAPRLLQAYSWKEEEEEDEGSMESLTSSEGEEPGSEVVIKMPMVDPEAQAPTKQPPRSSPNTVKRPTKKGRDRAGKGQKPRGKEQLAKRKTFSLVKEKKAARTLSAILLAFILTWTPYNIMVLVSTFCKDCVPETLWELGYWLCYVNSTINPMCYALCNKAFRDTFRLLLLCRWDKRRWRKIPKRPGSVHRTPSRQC
M1 antag: antagonists of human M1 muscarinic receptor; inhibition, % at 3 µM; CHO-K1 hM1, Fluo-8 calcium fluorescence, ACh EC80 antagonist; P11229; hit rate 1.3% among 360,000;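 active = percent inhibition above its own plate's cutoff, namely the mean of that plate's compound wells plus 3 SD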;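 note: peak over basal fluorescence ratio during 140 s after agonist addition; 0% = ACh EC80 plus DMSO and 100% = DMSO alone without agonist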
M1 PAM: potentiates human M1 receptor response to acetylcholine. CHO-K1 hM1, Fluo-8 calcium fluorescence, ACh EC20; 0% = ACh EC20, 100% = maximal ACh. activation, % at 3 µM. hit rate 0.088% among 360,000; in the data active = activation above about 19%, passing the limit was not always enough
The depositor's hits bear a star. Sampled rows, rich in hits. Any-hit rate of the full collection: about 2.3%.

SMILES	CHO-K1 Ca ag	CHO-K1 Ca antag	M1 PAM parental	CHRM1 agonist	M1 antag	M1 PAM
COC(=O)c1ccc(/C=N/OCC(=O)NC2CCCC(C)C2C)cc1 (stereo unspecified)	5	-3	19	3	31*	-13
Cc1ccccc1C(=O)NNC(=S)NC(=O)c1ccc(Cl)cc1Cl	89*	12	-13	85*	18	-25
Cc1cc(C)n(-c2nc3c(c(=O)[nH]c(=O)n3C)n2Cc2ccccc2)n1	0	25*	-5	-3	-3	1
CCCCn1nnnc1NCc1ccc(N2CCCC2)cc1	0	-3	2	-6	91*	-20
O=C(Nc1cccc([N+](=O)[O-])c1)c1cc2ccccc2cc1O	16*	10	4	10	22	-12
CCCCN1C[C@H](c2ccccc2)[C@@H](CC(=O)NC)C1=O	0	34*	-9	1	-17	5
CCOC(=O)N1CCC(NC(=O)C2CCN(C(=O)c3cc4oc(C)cc4n3Cc3c(F)cccc3Cl)CC2)CC1	1	-17	20	32*	-7	11
CCOc1ccc(NC(=S)N2CCC(C(=O)c3ccc(OC)cc3)CC2)cc1	1	-12	15	0	-30	29*
COc1cc(NC(=O)CCCC(=O)OCC(F)(F)C(F)F)nc(OC)n1	1	-23	3	-2	16	-6
NC(=O)CC[C@H](NC(=O)c1ccc(Cl)cc1)C(=O)NNC(=O)COc1cccc(Br)c1	0	-3	-10	-2	5	-2
COc1ccc(C(=O)N(C)CCCC2CCCC2)cc1OC1CCN(C(C)C)CC1	3	-9	4	-6	30*	-18
CCOC(=O)c1sc(S(C)(=O)=O)c2c1CCc1conc1-2	0	36*	-9	1	-21	14
COC(=O)c1ccc(CSc2nnnn2C)o1	0	-10	20	-4	43*	-18
COc1ccccc1CCN1CCCC(CN(C)C(=O)CCC(N)=O)C1 (stereo unspecified)	0	16	-18	-9	-6	-1
CCOC(=O)N1CCN(c2c(-c3ccc(C)cc3)c(=O)c2=O)CC1	0	14	4	1	-24	13
COc1ccc(CNC(=O)c2cnn3c(C(F)F)cc(C)nc23)cc1OC	4	26*	-5	4	-7	5
CCOC(=O)CNC(=O)N1CCCC(C(=O)c2ccc3c(c2)OCO3)C1 (stereo unspecified)	0	1	-13	-8	2	-3
CCn1c2ccccc2c2nc3ccccc3nc21	1	-1	18	5	-4	6
C=CCN1C=CC(=CC=C(C#N)C#N)C=C1	12	27*	-30	9	25	-8
CCc1nc2ccc(C(=O)N3CCN(c4ccccc4)CC3)cn2c1N(C)CCCc1ccccc1	0	-6	24	-8	16	-13
CNC(=O)C(=O)NCC1OCCN1S(=O)(=O)c1ccc(C)cc1 (stereo unspecified)	0	4	-24	-2	15	-5
C#CC[N+](C)(C)CCCCCCCCCC	0	0	20	-8	21	-17
CCOCCCNC(=O)CCc1nnc2ccc(N3CCCCC3)nn12	1	-18	4	-6	-2	1
COc1ccc(-n2c(=S)[nH]c3cc(C(=O)N4CCN(c5ccccc5)CC4)ccc3c2=O)c(OC)c1	0	4	6	-3	-6	4
Cc1cc(OCc2cc(C(=O)N3CCN(C)C(=O)[C@@H]3C)no2)cc(C)c1Cl	15	10	-10	5	38*	-13
O=C(c1ccc(-n2c(SCc3cccc(F)c3)nc3ccccc3c2=O)cc1)N1CCOCC1	0	1	6	0	-4	4
